# Measurements taken from PubChem BioAssay AID1259313 (Sanford-Burnham Center for Chemical Genomics, 2017).
# About 8,500 (2.5%) of roughly 340,000 compounds were called active. The list comes from a sample in which actives are over-represented; it also holds similar structures and randomly drawn compounds. A number with no mark means an inactive call.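 Rule for the calls: active = melting temperature shift of at least 10% of the positive control shift, at one fixed dose; inactive = the rest.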
# Test system: Glutamate receptor ionotropic, NMDA 3A (GRIN3A) ligand-binding domain
# Assay: NR3A LBD thermal stabilization by compounds – biophysical, differential scanning fluorimetry, uHTS, primary screen (AID 1259313)
# Conditions: at 25 µM, hits give high values, 0% = protein alone, 100% = glycine-bound protein
row,SMILES,Tm shift relative to glycine control
1,Cn1c(=O)c2c(nc(NCCc3ccccc3)n2Cc2ccccc2)n(C)c1=O,-12.7%
2,COc1ccc(-c2csc3ncnc(N4CCN(S(=O)(=O)c5ccccc5C#N)CC4)c23)cc1,-2.57%
3,O=C(NNC(=S)NC(=O)c1cn(-c2ccccc2)nc1-c1ccccc1)c1ccncc1,-4.35%
4,CC(=O)N1C(=O)/C(=C2\SC(=S)N(NC(=O)c3ccc(O)cc3)C2=O)c2ccccc21,21.7% (active)
5,CCC(CC)NC(=O)/C=C/c1cccc([N+](=O)[O-])c1,-1.15%
6,COc1ccc(NC(=O)NC2CC3CCCC(C2)N3Cc2ccccc2)cc1 (configuration not stated),0%
7,CC(=O)N(Cc1cccs1)C1CCOC(C)(C)C1 (configuration not stated),-1.65%
8,Cc1c(/C=N\NC(=O)c2cc3ccccc3o2)c2ccccc2n1C,2.79%
9,N#Cc1ccccc1NC(=O)c1ccc2c(c1)OCO2,-0.66%
10,Cc1cccc(NC(=S)NCc2ccc3[nH]c4c(c3c2)CCCC4)c1,16.4% (active)
11,COc1cc(NS(=O)(=O)c2ccc(NC(=S)NC(=O)c3ccccc3)cc2)nc(OC)n1,-2.53%
12,O=[N+]([O-])c1ccccc1SNc1ccccn1,1.04%
13,Cc1ccc(C(=O)COC(=O)CCN2C(=O)C3C4CCC(C4)C3C2=O)cc1C (configuration not stated),1.5%
14,CCOC(=O)c1c(-c2ccccc2)oc2cc(Br)c(O)cc12,13.8% (active)
15,Cc1cc2c(cc1C)NC1(C[C@H]3CCC(=O)N4CC[C@@H](C1)[C@@H]34)C(=NC(C)(C)CC(C)(C)C)N2 (some centres not stated),-6.03%
16,O=C(O)c1ccc(/C=N/NC(=O)c2ccc(Br)cc2)cc1,-0.55%
17,CCc1ccc(Oc2coc3cc(O)ccc3c2=O)cc1,-1.09%
18,CC(C)NC(=O)c1ccccc1S(=O)c1ccccc1C#N (configuration not stated),-0.24%
19,CCc1cc(=O)oc2cc(C)cc(OCC(=O)N3CCC[C@@H]3C(=O)O)c12,-2.37%
20,Cc1ccc(C2(C)NC(=O)N(CC(=O)Nc3ccccc3C(=O)N3CCCCC3)C2=O)cc1 (configuration not stated),-1.86%
21,Oc1ccc(-c2nncn2-c2ccccc2)cc1,-3.14%

row,SMILES,Tm shift relative to glycine control
1,Cc1ccc(O/C=C2\OC(=O)c3ccccc32)cc1,49.4% (active)
2,O=[N+]([O-])c1ccc2[nH]c3c(c2c1)CCCC3O (configuration not stated),5.4%
3,COc1cccc(CNS(=O)(=O)c2ccc3c(c2)N(C(C)=O)CCS3)c1,11.5% (active)
4,O=C(COC(=O)Cn1cnc2ccccc21)Nc1cccc2c1C(=O)c1ccccc1C2=O,-5.74%
5,O=C(NCc1ccccn1)Nc1ccc(Cl)cc1,-1.47%
6,COc1ccc(C(CNC(=O)c2cccc(S(=O)(=O)Nc3ccccc3Cl)c2)N2CCOCC2)cc1 (configuration not stated),15.6% (active)
7,Nc1nnc(SCC(=O)Nc2ccc3nc(SCC(=O)Nc4ccccc4)sc3c2)s1,29.3% (active)
8,CC(C)(C)N(CC#CCC(O)(c1ccccc1)C1CCCC1)CCO (configuration not stated),14.9% (active)
9,O=C(NCCCN1CCOCC1)c1cc2c(s1)CCC2,1.5%
10,CCCc1cc(-c2nc(-c3ccc(C)cc3)cs2)ccn1,-8.16%
11,CCOC(=O)C1CCN(CC(=O)Nc2ccc(OC)c(S(=O)(=O)N3CCCCC3)c2)CC1,0.25%
12,COc1ccc(OC)c(Nc2nc(-c3ccc(O)c(O)c3)cs2)c1,19% (active)
13,CCCOn1c(-n2nc(C)cc2C)nc2ccccc2c1=O,1.18%
14,COc1ccc(F)cc1S(=O)(=O)NCC(c1ccc2c(c1)OCO2)N1CCN(C)CC1 (configuration not stated),-1.98%
15,COc1cc2ccccc2cc1C(=O)Nc1ccc(NC(=O)c2cccs2)cc1,28.6% (active)
16,COc1ccc(C(CNC(=O)c2cc3c(s2)CCCC3)N2CCOCC2)cc1 (configuration not stated),53.2% (active)
17,COC(=O)CNS(=O)(=O)c1ccc(Cc2ccc(S(=O)(=O)NCC(=O)OC)cc2)cc1,1.25%
18,Cc1ccc(-c2cn3cc([N+](=O)[O-])ccc3n2)cc1,0.72%
19,Cc1cc(C(=O)N2CCC(C(=O)O)CC2)c(C(F)(F)F)o1,2.93%
20,C#CCO[C@@H]1C[C@H](n2cnc3c(=O)[nH]c(NC(=O)C(C)C)nc32)O[C@@H]1CO,0%
21,C/C(CC(O)(/C=N/O)c1ccccc1)=N\O (configuration not stated),1.21%

row,SMILES,Tm shift relative to glycine control
1,COc1ccc(CCNC(=O)Cc2ccc(C)cc2)cc1OC,-3.8%
2,Cc1ccc(-c2nnc(SCC(=O)N/N=C/c3cccs3)n2-c2ccc(C)cc2)cc1,-6.78%
3,CCC1([N+](=O)[O-])COC(c2ccc(C)cc2)OC1 (configuration not stated),-10.1%
4,Cc1c(CN2CCCC(C(=O)c3cccc(Cl)c3)C2)c(=O)n(-c2ccccc2)n1C (configuration not stated),-0.59%
5,O=C(CC1(O)C(=O)N(CN2CCOCC2)c2ccccc21)c1ccccc1 (configuration not stated),27.8% (active)
6,CC(C)OC(=O)c1ccc(NCc2cc(O)ccc2O)cc1Cl,-1.69%
7,C=CCSc1nsc(NC(=O)Nc2cccc(C(C)=O)c2)n1,15.6% (active)
8,Oc1[nH]c2ccccc2c1N=Nc1c(F)c(F)c(F)c(F)c1F,9.33%
9,CCOc1ccc(Nc2nc(Cc3nnc(SCC(=O)c4ccc(C)cc4)o3)cs2)cc1,-12.6%
10,CCc1cc(=O)oc2cc(C)cc(OC(C)C(=O)O)c12 (configuration not stated),-0.34%
11,O=C(c1cccc(Br)c1)N1CCN(C2=NS(=O)(=O)c3ccccc32)CC1,-0.26%
12,O=C(Nc1ccc(Cl)cc1)c1cccc(OC(=S)N2CCOCC2)c1,-0.47%
13,C/C(N)=C(/C#N)C(=O)COC(=O)c1cc(-c2ccc(C)cc2)nc2ccccc12,-1.48%
14,CCOC(=O)C1CCN(C(=O)c2cccc(S(=O)(=O)N(CC)c3ccccc3)c2)CC1,0.33%
15,Cc1ccc(-n2ncc(C(=O)NC3CC3)c2C2CCN(C(=O)OC(C)(C)C)CC2)c(C)c1,13.4% (active)
16,Cc1ccc(C)c(NC(=O)c2cc(-c3cc(C)cc(C)c3O)n[nH]2)c1,0.62%
17,NCCN1CCN2C(=O)CN(C(=O)c3ccccc3)CC12 (configuration not stated),-1.42%
18,Cc1ccc(-n2c(Cc3cccs3)nnc2SCC(=O)OC(C)C)cc1,-1.71%
19,COC(=O)COc1ccc2c(=O)c(Oc3ccccc3Br)coc2c1,17.5% (active)
20,Cc1nc(SCC(=O)c2ccccc2)c([N+](=O)[O-])[nH]1,-0.87%
